Shiga inhibitor: Shiga toxin inhibition; Vero cells, Shiga toxin protein synthesis inhibition reporter; inhibition, % at 38.7 µM; 9.2% of 290,000 active; in the data active = inhibition mostly above about 28%, no sharp cut-off; inactive = mostly below about 43%
MARV entry inh: Marburg virus entry inhibition | Marburg virus pseudotyped entry inhibition, cell reporter | Potency, µM (series often up to 37.8 µM), most hits filed as inhibitors | 1.8% of 300,000 active | AID 540276; calls by dose curve; tested in HEK293 cells
Lassa entry inh: inhibitors of Lassa virus binding or cell entry. Lassa virus pseudotype entry inhibition, cell reporter. Potency, µM (doses to about 37.9 µM), actives largely listed as inhibitors. 1.2% of 300,000 active. AID 540256; calls by dose curve; tested in HEK293 cells; note: nearly all actives have a fitted effect of over 50% in size
AMA1 RON2 block: inhibitors of Plasmodium falciparum AMA1-RON2 interaction; AlphaScreen AMA1-biotinylated RON2 peptide binding; Potency, µM (titrated, usually from 58.2 µM), most hits filed as inhibitors; 0.2% of 360,000 active; AID 720542; active = well fitted inhibition curve with a large enough effect; inconclusive = small, poorly fitted or top-dose-only effect; inactive = no such curve, though single readings can be large or run the other way; note: nearly all actives have a fitted effect of over 45% in size
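AMA1 (3D7) with his tag at 25 nM final met compounds first, then biotinylated RON2 peptide at 25 nM; detection used donor plus acceptor beads, 10 µg/mL apiece, read by AlphaScreen after 30 min at room temperature.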
CHX counter: counter-screen for Shiga toxin inhibitors: cycloheximide protein synthesis inhibition; cell reporter, cycloheximide protein synthesis inhibition counterscreen; max response, %; 12% of 300,000 active; AID 2314; in the data active = max response mostly above about 13%, no sharp cut-off; inactive = mostly below about 14%; note: read at 38.3 µM for the half of the compounds with a filed dose
Large screens that a line does not name were inactive. The sample as a whole holds a higher share of hits than the screen did.

CCn1ncc(-c2csc(N)n2)c1C	CHX counter 26
COC(=O)/C=c1/sc2nc3ccccc3n2c1=O	Lassa entry inh inconclusive
Cc1ccccc1NC(=O)CC1SC(=O)N(c2ccccc2)C1=O (stereo not given)	Shiga inhibitor 64, CHX counter 47
CC1(C(=O)NS(=O)(=O)c2ccccc2Cl)CCN1C(=O)C1CCCCC1 (stereo not given)	none (no result: Shiga inhibitor, MARV entry inh, Lassa entry inh, CHX counter)
COc1ccc(C(=O)N2CCC(C(=O)Nc3ccc4c(c3)OCCO4)CC2)cc1	CHX counter 48
O=C(c1ccccc1)c1ccc(N2CCCC2)cc1	Shiga inhibitor 53, CHX counter 24
Cc1cccc(C)c1NC(=O)CCC(=O)N1Cc2ccccc2Oc2ncccc21	none (no result: Shiga inhibitor, MARV entry inh, AMA1 RON2 block, CHX counter)
Cc1cc(C2=NNC(=NC3CC3)SC2)c(C)n1-c1ccccc1	none (no result: MARV entry inh, Lassa entry inh)
O=C(Nc1nnc(-c2ccco2)s1)C1CCCCC1	Shiga inhibitor 71.0, Lassa entry inh inconclusive, CHX counter 42.0
CC(=O)Oc1cc2cccc(OC(C)=O)c(=O)c2c(OC(C)=O)c1OC(C)=O	AMA1 RON2 block 1.78µM (no result: MARV entry inh, Lassa entry inh)
CCc1ccc(NC(=O)C(C)OC(=O)CC(NC(C)=O)c2ccccc2)cc1 (stereo not given)	CHX counter 33
CCOc1cccc(NC(=O)C2CC(=O)N(C)C(=Nc3ccc(F)cc3)S2)c1 (stereo not given)	none (no result: Shiga inhibitor, MARV entry inh, AMA1 RON2 block, CHX counter)
COc1cccc(C(C)NC(=O)Cc2cccs2)c1 (stereo not given)	none
N#C/C(=C/c1ccc(N2CCCCCC2)o1)c1ccc(F)cc1	MARV entry inh 10µM, Lassa entry inh inconclusive (no result: Shiga inhibitor, CHX counter)
COc1ccccc1/C=C/C(=O)N1CCOCC1	Lassa entry inh inconclusive
CC(C)(C)n1nnnc1C(c1cc2ccccc2o1)N1CCOCC1 (stereo not given)	none (no result: Shiga inhibitor, MARV entry inh, Lassa entry inh, CHX counter)
Cc1cccc(N=C2NN=C(c3c(C)[nH]c4ccccc34)CS2)c1	MARV entry inh inconclusive, Lassa entry inh inconclusive
Cc1ccc(CNC(=O)CCCN2C(=O)CCn3nc(-c4cn(C)c5ccccc45)cc32)cc1	none (no result: Shiga inhibitor, MARV entry inh, AMA1 RON2 block, CHX counter)
CCOC(=O)c1c(NC(C)=O)sc2c(OCCN(CC)CC)c(Br)ccc12	none (no result: MARV entry inh, Lassa entry inh)
CC(=O)OC[C@H]1O[C@H](CCON=C(C)CCN2CCCCc3nc(C)c(C)cc32)C=C[C@H]1OC(C)=O	none (no result: Shiga inhibitor, Lassa entry inh, AMA1 RON2 block, CHX counter)
CCC(C(=O)Nc1nccs1)c1ccccc1 (stereo not given)	none
Cc1ccccc1NC(=O)Cn1nc(C(=O)O)c2ccccc2c1=O	none
NNC(=O)c1ccc2nc(-c3ccc(Br)cc3)cn2c1	MARV entry inh inconclusive, Lassa entry inh inconclusive, CHX counter 30
O=C(Cc1ccc(-c2ccccc2)cc1)NCc1cccnc1	MARV entry inh inconclusive, Lassa entry inh inconclusive
O=C(O)c1ccc(Cl)cc1NC(=O)C1CCCO1 (stereo not given)	none
N/C(=N\OC(=O)COc1ccc(Cl)cc1Cl)c1ccncc1	Shiga inhibitor 85, CHX counter 43 (no result: MARV entry inh, Lassa entry inh)
COc1ccc(-n2c(=O)c3sc4ccccc4c3n(Cc3ccccc3)c2=O)cc1	MARV entry inh inconclusive (no result: Shiga inhibitor, AMA1 RON2 block, CHX counter)
O=C(Nc1cccc([N+](=O)[O-])c1)C1COc2ccccc2O1 (stereo not given)	CHX counter 11 (no result: MARV entry inh, Lassa entry inh)
O=C(N/N=C/c1cn(-c2ccccc2)nc1-c1ccc2c(c1)OCCO2)c1ccncc1	Shiga inhibitor 49.6, CHX counter 29.2
C/C(=N\NC(=O)c1ccccc1O)C1CC1	Shiga inhibitor 66
O=C(Nc1ccc2c(c1)OCO2)c1noc2c1CCCC2	Shiga inhibitor 52.7, MARV entry inh 7.08µM, Lassa entry inh inconclusive, CHX counter 33.5
COc1cccc(NC(=O)COC(=O)c2c3c(nc4ccccc24)CCC(C)C3)c1 (stereo not given)	MARV entry inh 7.3µM, Lassa entry inh 18µM
CCN(CC)CCn1c2ccccc2c2nc3ccccc3nc21	Shiga inhibitor 53, CHX counter 44 (no result: MARV entry inh, Lassa entry inh)
N#C/C(=C\c1ccc(N2CCOCC2)cc1)c1ccccc1	Shiga inhibitor 19.0, MARV entry inh inconclusive, Lassa entry inh inconclusive, AMA1 RON2 block inconclusive, CHX counter 50.7
CSc1cccc(NC(=O)c2[nH]c(C)c(C(C)=O)c2C)c1	Shiga inhibitor 93, MARV entry inh inconclusive, Lassa entry inh inconclusive, CHX counter 44

Screening results from PubChem.
